PubChem BioAssay (Tox21)
Unmarked numbers belong to inactive results. Results filed as inconclusive are left out. Where a call stands in place of a potency, no number is given. Calls of active or inactive are those of the source. Unless noted, the call rests on the fitted dose curve; in most records, active means well fitted curve in the direction sought with a large enough effect in the repeat runs; inconclusive means weak or mixed curves; inactive means no such curve, though single readings can be large; an effect the other way counts as inactive or inconclusive.

Columns and labels:
[1] = qHTS RealTime-Glo MT Cell Viability Assay in HEK293 cells - 0 hour (AID 1224880); further: top concentration of the series differs between compounds; nearly all actives have a fitted effect of over 45% in size
In short: (§1)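 Cells were seeded together with NanoLuc luciferase and a prosubstrate that viable cells reduce to a luciferase substrate. After a 5 h incubation at 37 C/5% CO2, compounds were added and luminescence was measured repeatedly during 40 h of treatment.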

[2] = A CellTox Green Cytotoxicity Assay to monitor cytotoxicity in HEK293 cells - 32 hour (AID 1224881); further: nearly all actives have a fitted effect of over 40% in size
In short: (§2)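 Nonlytic real-time cytotoxicity: HEK293 + CellTox Green reagent plated, 5 h preincubation, pintool compound addition (23 nL in DMSO), 37 C for 40 h, fluorescence measured at successive time points.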

[3] = A CellTox Green Cytotoxicity Assay to monitor cytotoxicity in HepG2 cells - 0 hour (AID 1224882); further: nearly all actives have a fitted effect of over 35% in size
In short: (§3)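 Read-out is fluorescence of a cyanine dye excluded from live cells that stains DNA of dead HepG2 cells, with signal proportional to cytotoxicity. Plates were read at 0, 8, 16, 24, 32 and 40 h after compound addition.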

[4] = A CellTox Green Cytotoxicity Assay to monitor cytotoxicity in HepG2 cells - 32 hour (AID 1224883); further: nearly all actives have a fitted effect of over 50% in size; further: potency means the concentration at half of the fitted maximal effect
In short: as §3

[5] = A CellTox Green Cytotoxicity Assay to monitor cytotoxicity in HEK293 cells - 8 hour (AID 1224884); further: nearly all actives have a fitted effect of over 35% in size
In short: as §2

[6] = qHTS RealTime-Glo MT Cell Viability Assay in HepG2 cells - 16 hour (AID 1224885); further: nearly all actives have a fitted effect of over 50% in size
In short: (§4)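 Tox21 10K library screened in qHTS format on HepG2 cells carrying RealTime-Glo reagents. Compounds were added after a 5 h preincubation, and the luminescent signal from continuous culture was measured repeatedly during 40 h treatment.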

[7] = qHTS RealTime-Glo MT Cell Viability Assay in HEK293 cells - 24 hour (AID 1224886); further: top concentration of the series differs between compounds; nearly all actives have a fitted effect of over 50% in size
In short: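 Luminescence generated by NanoLuc from substrate produced by living HEK293 cells served as the viability signal. Each value reflects the reading at its stated time point during continuous 40 h compound exposure at 37 C.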

[8] = qHTS RealTime-Glo MT Cell Viability Assay in HEK293 cells - 8 hour (AID 1224887); further: top concentration of the series differs between compounds; nearly all actives have a fitted effect of over 50% in size
In short: as §1

[9] = A CellTox Green Cytotoxicity Assay to monitor cytotoxicity in HEK293 cells - 16 hour (AID 1224888); further: nearly all actives have a fitted effect of over 35% in size
In short: as §2

[10] = qHTS RealTime-Glo MT Cell Viability Assay in HepG2 cells - 0 hour (AID 1224889); further: nearly all actives have a fitted effect of over 50% in size
In short: as §4

[11] = A CellTox Green Cytotoxicity Assay to monitor cytotoxicity in HepG2 cells - 8 hour (AID 1224890); further: nearly all actives have a fitted effect of over 45% in size
In short: as §3

[12] = qHTS assay to identify small molecule antagonists of the estrogen receptor alpha (ER-alpha) signaling pathway using the BG1 cell line in the presence of 0.1 nM 17-beta-estradiol - cell viability counter screen (AID 1259241); further: nearly all actives have a fitted effect of over 40% in size
In short: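 VM7Luc4E2, 4,000 cells/well, phenol red-free medium + 10% charcoal-stripped FBS; 24 hr plating; cpd + 0.1 nM E2 final, 22 hr 37C/5% CO2; CellTiter-Fluor 30 min, fluorescence.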

[13] = qHTS assay to identify small molecule antagonists of the androgen receptor (AR) signaling pathway using the MDA cell line in the presence of 0.5 nM R1881 - cell viability counter screen (AID 1259242); further: nearly all actives have a fitted effect of over 45% in size
In short: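 Counter screen for cytotoxicity run in the same wells as the AR antagonist reporter screen: MDA-kb2 cells were treated 16 hr with test compounds and 0.5 nM R1881, then live-cell protease activity was measured by fluorescence.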

[14] = qHTS assay to identify small molecule phospholipidosis (PLD) inducers (AID 1259344; active means well fitted curve in the direction sought with a large enough effect; an effect the other way counts as inactive or inconclusive)
In short: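 Quantitative HTS in HepG2: compound plus LipidTOX Red dye for 24 h, paraformaldehyde fixation with Hoechst 33342, widefield high-content imaging; amiodarone as positive and DMSO as negative control.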

[15] = qHTS assay to identify small molecule HDAC inhibitors - cell viability counter screen (AID 1259365)
In short: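 Luminescence from CellTiter-Glo, developed 30min at room temperature, reports viability of wild-type HCT-116 cells treated 2hr with compounds at 37 C and 5% CO2 after overnight plating.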

[16] = qHTS assay to identify small molecule agonists of the sonic hedgehog signaling (Shh) pathway - cell viability counter screen (AID 1259366); further: nearly all actives have a fitted effect of over 50% in size
In short: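 Cytotoxicity counter screen run in the same wells as the Shh reporter assay. NIH/3T3 cells carrying a Gli1 response element–driven luciferase were treated with DMSO-dissolved compounds for 24hr, and live-cell protease activity was measured with CellTiter-Fluor.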

[17] = qHTS assay to identify small molecule antagonists of the sonic hedgehog signaling (Shh) pathway - cell viability counter screen (AID 1259367); further: nearly all actives have a fitted effect of over 55% in size
In short: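 Seed 3T3 Gli1-Luc cells at 2,000 per well; incubate 4 hr; add compound in DMSO, then conditioned medium; incubate at 37C with 5% CO2; add CellTiter-Fluor after 23 hr; read fluorescence 1 hr later.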

[18] = qHTS assay to identify small molecule HDAC inhibitors (AID 1259364); further: nearly all actives have a fitted effect of over 45% in size; further: potency means the concentration at half of the fitted maximal effect
In short: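 Luminescence from a cell-permeant luminogenic class I/II HDAC substrate reports endogenous deacetylase activity in intact HCT-116 cells treated with compounds for 2 h.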

[19] = molecular target: Androgen receptor (Homo sapiens) (UniProt P10275); experiment: qHTS assay to identify small molecule antagonists of the androgen receptor (AR) signaling pathway using the MDA cell line in the presence of 0.5 nM R1881 (AID 1259243); further: nearly all actives have a fitted effect of over 50% in size; further: potency means the concentration at half of the fitted maximal effect
In short: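 Luciferase luminescence is the read-out: compounds are tested for suppressing 0.5 nM R1881-driven MMTV reporter activity in MDA-kb2 cells after 16 hr at 37C.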

[20] = molecular target: Estrogen receptor (Homo sapiens) (UniProt P03372); experiment: qHTS assay to identify small molecule antagonists of the estrogen receptor alpha (ER-alpha) signaling pathway using the BG1 cell line in the presence of 0.1 nM 17-beta-estradiol (AID 1259244); further: nearly all actives have a fitted effect of over 50% in size
In short: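 Cells: VM7Luc4E2, endogenous ER-alpha, 4x ERE-luc stable. Pre-culture 5 d, phenol red-free, charcoal-stripped FBS. Plated 24 h, compound + E2 0.1 nM final, 22 h 37C/5% CO2. Readout ONE-Glo luminescence.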

Chain of Estrogen receptor (Homo sapiens) (P03372 whole entry, looked up): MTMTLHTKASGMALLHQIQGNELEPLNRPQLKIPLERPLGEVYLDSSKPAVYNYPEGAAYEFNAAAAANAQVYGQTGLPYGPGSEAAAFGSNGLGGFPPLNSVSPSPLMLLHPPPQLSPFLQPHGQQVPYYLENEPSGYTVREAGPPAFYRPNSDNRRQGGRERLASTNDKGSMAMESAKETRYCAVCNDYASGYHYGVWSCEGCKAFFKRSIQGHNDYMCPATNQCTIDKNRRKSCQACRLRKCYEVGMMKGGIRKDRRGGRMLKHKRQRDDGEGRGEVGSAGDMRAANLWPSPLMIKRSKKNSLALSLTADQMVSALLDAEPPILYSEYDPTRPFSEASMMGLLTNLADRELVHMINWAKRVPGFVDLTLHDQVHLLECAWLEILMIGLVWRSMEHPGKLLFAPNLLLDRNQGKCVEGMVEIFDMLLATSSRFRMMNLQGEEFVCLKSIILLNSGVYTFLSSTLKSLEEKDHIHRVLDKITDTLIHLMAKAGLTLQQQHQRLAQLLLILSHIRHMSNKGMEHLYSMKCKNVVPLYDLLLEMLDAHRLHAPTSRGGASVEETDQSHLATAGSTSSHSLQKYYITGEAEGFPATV
Chain of Androgen receptor (Homo sapiens) (P10275 whole entry, looked up): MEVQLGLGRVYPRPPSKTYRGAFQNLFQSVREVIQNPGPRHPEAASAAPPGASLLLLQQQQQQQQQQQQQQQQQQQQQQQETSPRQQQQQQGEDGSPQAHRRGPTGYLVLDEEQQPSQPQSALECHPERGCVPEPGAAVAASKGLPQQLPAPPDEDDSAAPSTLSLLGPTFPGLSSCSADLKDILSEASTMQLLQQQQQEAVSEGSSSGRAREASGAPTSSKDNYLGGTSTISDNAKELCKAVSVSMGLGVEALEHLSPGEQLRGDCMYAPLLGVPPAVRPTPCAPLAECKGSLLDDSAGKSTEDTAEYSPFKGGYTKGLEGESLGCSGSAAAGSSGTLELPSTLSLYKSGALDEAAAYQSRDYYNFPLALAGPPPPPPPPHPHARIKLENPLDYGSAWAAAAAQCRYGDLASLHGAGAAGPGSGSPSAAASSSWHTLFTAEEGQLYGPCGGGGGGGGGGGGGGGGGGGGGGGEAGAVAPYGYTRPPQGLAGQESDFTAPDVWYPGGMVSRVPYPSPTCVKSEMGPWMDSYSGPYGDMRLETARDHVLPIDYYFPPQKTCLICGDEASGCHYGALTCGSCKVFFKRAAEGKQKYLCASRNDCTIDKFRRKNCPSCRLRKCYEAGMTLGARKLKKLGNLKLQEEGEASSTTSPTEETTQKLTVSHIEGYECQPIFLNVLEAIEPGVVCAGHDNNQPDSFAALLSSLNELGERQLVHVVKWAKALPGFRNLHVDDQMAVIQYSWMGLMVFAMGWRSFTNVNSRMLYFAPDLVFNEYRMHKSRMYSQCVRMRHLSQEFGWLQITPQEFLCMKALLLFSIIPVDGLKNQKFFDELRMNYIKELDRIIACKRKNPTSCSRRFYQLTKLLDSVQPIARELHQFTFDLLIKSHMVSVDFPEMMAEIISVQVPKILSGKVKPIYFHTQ

SMILES | outcome [1] | Potency [2] | Potency [3] | Potency [4] | Potency [5] | outcome [6] | Potency [7] | Potency [8] | Potency [9] | Potency [10] | Potency [11] | Potency [12] | outcome [13] | outcome [14] | outcome [15] | Potency [16] | Potency [17] | Potency [18] | Potency [19] | Potency [20]
CC1(C)S[C@@H]2[C@H](NC(=O)C(C(=O)O)c3ccccc3)C(=O)N2[C@H]1C(=O)O (stereo partly drawn) | inactive | inactive | inactive | inactive | inactive | inactive | inactive | inactive | inactive | inactive | inactive | inactive | inactive | inactive | inactive | inactive | inactive | – | – | –
CN1CCC[C@@H]1Cc1c[nH]c2ccc(CCS(=O)(=O)c3ccccc3)cc12 | inactive | inactive | inactive | inactive | inactive | inactive | inactive | inactive | inactive | inactive | inactive | inactive | inactive | – | inactive | inactive | inactive | inactive | – | –
CCNCCO | inactive | inactive | inactive | inactive | inactive | inactive | inactive | inactive | inactive | inactive | inactive | inactive | inactive | – | inactive | inactive | inactive | – | – | –
Cc1c(N)cccc1N | inactive | inactive | inactive | inactive | inactive | inactive | inactive | inactive | inactive | inactive | inactive | inactive | inactive | – | inactive | inactive | inactive | inactive | – | –
CCOC(=O)CS | inactive | inactive | inactive | inactive | inactive | inactive | inactive | inactive | inactive | inactive | inactive | inactive | inactive | – | inactive | inactive | – | 25 µM (active) | – | –
Cn1cnc2c(F)c(Nc3ccc(Br)cc3Cl)c(C(=O)NOCCO)cc21 | inactive | inactive | inactive | 0.0379 µM (active) | inactive | inactive | inactive | inactive | inactive | inactive | – | inactive | inactive | inactive | inactive | – | inactive | inactive | 5.96 µM (active) | –
O=C1CCCCC1C1CCCCC1 (stereo not drawn) | inactive | inactive | inactive | inactive | inactive | inactive | inactive | inactive | inactive | inactive | inactive | inactive | inactive | – | inactive | inactive | inactive | – | – | inactive
CCCC1CCC(=O)O1 (stereo not drawn) | inactive | inactive | inactive | inactive | inactive | inactive | inactive | inactive | inactive | inactive | inactive | inactive | inactive | – | inactive | inactive | inactive | inactive | – | –
CC(C)C(=O)OC/C=C/c1ccccc1 | inactive | inactive | inactive | inactive | inactive | inactive | inactive | inactive | inactive | inactive | – | inactive | inactive | – | inactive | inactive | inactive | inactive | – | inactive
Oc1ccccc1C=NCc1ccccc1 | inactive | inactive | inactive | inactive | inactive | inactive | inactive | inactive | inactive | inactive | inactive | inactive | inactive | inactive | inactive | inactive | inactive | inactive | – | –
CCCC(CCC)(C(=O)OCC)C(=O)OCC | inactive | inactive | inactive | inactive | inactive | inactive | inactive | inactive | inactive | inactive | – | inactive | inactive | – | inactive | inactive | inactive | inactive | inactive | inactive
O=C1CCCc2ccccc21 | inactive | inactive | inactive | inactive | inactive | inactive | inactive | inactive | inactive | inactive | – | inactive | inactive | – | inactive | inactive | inactive | inactive | – | inactive
CC1=C(O)C(=O)OC1C (stereo not drawn) | inactive | inactive | inactive | inactive | inactive | inactive | inactive | inactive | inactive | inactive | – | inactive | inactive | – | inactive | inactive | inactive | inactive | – | –
CCCCNc1cc(C(=O)O)cc(S(N)(=O)=O)c1Oc1ccccc1 | inactive | inactive | inactive | inactive | inactive | inactive | inactive | inactive | inactive | inactive | – | inactive | inactive | inactive | inactive | inactive | inactive | inactive | – | –
CC(C)=CCCC(C)CCOC=O (stereo not drawn) | inactive | inactive | inactive | inactive | inactive | inactive | inactive | inactive | inactive | inactive | inactive | inactive | inactive | – | inactive | inactive | – | inactive | – | –
